From PubChem
Sampled rows, rich in hits. Any-hit rate of the full collection: about 21%.
Cycloheximide cs: Cycloheximide Counterscreen for Small Molecule Inhibitors of Shiga Toxin; cell reporter, cycloheximide protein synthesis inhibition counterscreen; max response, %; hit rate 12% among 300,000; in the data active means max response mostly above about 13%, no sharp cut-off; inactive means mostly below about 14%; further: read at 38.3 µM for the half of the compounds with a filed dose; 0% is about no effect
Pf growth 96h: Primary qHTS for delayed death inhibitors of the malarial parasite plastid, 96 hour incubation; P. falciparum luciferase reporter growth, 96 h; Potency, µM (doses to about 28.7 µM), for the others: top-dose activity change, negative = inhibition, actives largely listed as inhibitors; hit rate 6.9% among 320,000; active means well fitted inhibition curve with a large enough effect; inconclusive means small, poorly fitted or top-dose-only effect, or another doubt; inactive means no such curve, though single readings can be large or run the other way; further: potency means the concentration at half of the fitted maximal effect; on the % scale 0 is the no-effect control and ±100 the full control effect
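P. falciparum expressing integrated firefly luciferase grown in erythrocytes (2% hematocrit, 0.05% parasitemia final) with compounds for 96 hours at 37 C, 5% CO2. Growth inhibition read as loss of luminescence after adding luciferase detection reagent.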
NS1 inh: qHTS Assay for Inhibitors of Influenza NS1 Protein Function | Potency, µM (titrated, usually from 46.1 µM), for the others: at the highest dose activity, positive = more growth | hit rate 0.4% among 270,000; further: potency means the concentration at half of the fitted maximal effect; actives are rising curves; nearly all actives have a fitted effect of over 50% in size
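A cell-based growth assay was used: compounds that relieve NS1-induced slow growth of budding yeast raise OD600. Assay medium was yeast nitrogen base with ammonium sulphate and -URA supplement, pH 6.0, with 2% galactose.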
Shiga toxin inh: A qHTS for Small Molecule Inhibitors of Shiga Toxin. Vero cells, Shiga toxin protein synthesis inhibition reporter. inhibition, % at 38.7 µM. hit rate 9.2% among 290,000; in the data active means inhibition mostly above about 28%, no sharp cut-off; inactive means mostly below about 43%; further: 0% is about no effect
SARS PLpro yeast: qHTS of Yeast-based Assay for SARS-CoV PLP. hit rate 0.19% among 330,000. Potency, µM (series often up to 32.9 µM), without a hit: at the highest dose activity, positive = growth rescue, most hits filed as activators. S. cerevisiae expressing SARS-CoV PLpro, growth rescue; further: potency means the concentration at half of the fitted maximal effect; 0% is about no effect; nearly all actives have a fitted effect of over 55% in size
Pf growth 48h: Primary qHTS for delayed death inhibitors of the malarial parasite plastid, 48 hour incubation. P. falciparum luciferase growth in erythrocytes, 48 h. hit rate 5.9% among 310,000. Potency, µM (top dose mostly 28.7 µM), for the others: top-dose activity change, negative = inhibition, hits mostly inhibitors; active means well fitted inhibition curve with a large enough effect; inconclusive means small, poorly fitted or top-dose-only effect, or another doubt; inactive means no such curve, though single readings can be large or run the other way; further: potency means the concentration at half of the fitted maximal effect; on the % scale 0 is the no-effect control and ±100 the full control effect
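Luciferase-expressing P. falciparum in infected erythrocytes (2% hematocrit, 0.1% parasitemia final) in RPMI 1640/0.5% Albumax were exposed to compound for 48 hours at 37 C, 5% CO2; growth read as luminescence.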
Starred values were filed as active, the others as inactive; i = inactive; u = inconclusive; x = no result shown. Unless noted, the call rests on the fitted dose curve.

SMILES | Cycloheximide cs | Pf growth 96h | NS1 inh | Shiga toxin inh | SARS PLpro yeast | Pf growth 48h
CCN1C(=O)[C@@H]2[C@@H](c3ccc(-c4ccc(Cl)c(Cl)c4)c(OC)c3)N3CCC[C@@]3(C(=O)OC)[C@@H]2C1=O | x | 0.828µM* | x | x | -7.3% | 5.22µM*
COc1ccc2nc(N)sc2c1 | 13.5 | -1.7% | -5.8% | 8.8 | -12.9% | 31.0%
COc1ccccc1CNCc1cc(=O)oc2c(C)c(C)ccc12 | -2.4 | 0.7% | -2.2% | -6.2 | 0.0% | 15.0%
Cc1nc2nc(SCC(=O)NCCCN3CCCCC3)nn2c(C)c1Cc1ccccc1 | -6.7 | -17.9% | -1.4% | -7.9 | -6.8% | u
C[C@@]12C(=O)Nc3cc(Cl)ccc3C(=O)N1[C@H]1c3ccccc3OC[C@@H]1[C@@H]2c1ccccc1 | x | 9.28µM* | x | x | 0.9% | u
CC1CCCC(C)N1CC(O)COc1ccc(Cl)cc1 (stereo not given) | 4.8 | u | -5.1% | 9.6 | 7.8% | u
COC(=O)c1cn(NC(=O)c2ccc(OC)c([N+](=O)[O-])c2)c(=O)c2ccccc12 | -1.4 | u | x | 9.1 | -0.2% | 0.6%
Clc1ccc2[nH]c3c(NCC4CCCO4)ncnc3c2c1 (stereo not given) | 23.4* | 166.4% | -15.9% | 12.9 | -6.1% | u
CCOC(=O)C1CCCN(c2c(Nc3cc(C)cc(C)c3)c(=O)c2=O)C1 (stereo not given) | -6.1 | 9.28µM* | -1.2% | -13.7 | 17.6% | x
COc1cc(OC)c2c(-c3ccccc3)cc(=O)oc2c1C(CCN1CCOCC1)c1ccc2c(c1)OCO2 (stereo not given) | 18.8 | x | x | -1.6 | 8.6% | x
CC(C)COP(=O)(OCC(C)C)C(O)c1ccc(N(C)C)cc1 (stereo not given) | -2.1 | 27.3% | -6.2% | -7.8 | -0.8% | 5.5%
COC(=O)[C@H](CC(C)C)NC(=O)Nc1ccc(F)cc1 | -2.6 | 17.4% | 1.5% | -9.6 | -0.3% | 15.0%
COc1ccc(-c2c(-c3ccc(OCC(=O)NN)cc3O)n[nH]c2C(F)(F)F)cc1 | -2.4 | 9.28µM* | u | -1.3 | 13.8% | 9.28µM*
Cc1ccc(NC(=S)N/N=C/c2c(C)nn(-c3ccccc3)c2N2CCCC2)cc1 | -0.2 | u | 12.0% | 2.2 | 0.8% | 11.7µM*
COc1cc(CN(C)CC2CCCN(CCc3ccccc3F)C2)cc(Cl)c1OC (stereo not given) | -1.2 | 9.28µM* | -8.6% | -8.0 | 2.5% | 13.1µM*
CC(=O)Nc1sc2c(c1CN1CCN(c3ccc(F)cc3)CC1)CCCC2 | -4.2 | 9.28µM* | -10.1% | -16.4 | -4.8% | x
COc1ccc(N=C2SC(CC(=O)Nc3ccccc3)C(=O)N2CCc2ccccn2)cc1 (stereo not given) | 18.3 | 14.7µM* | -4.0% | 17.0 | 1.5% | u
Nc1nc(N)nc(-c2ccc(Oc3ccccc3)cc2)n1 | 27.5 | -5.5% | -169.4% | 25.6 | -39.2% | x
Cc1[nH]c2ccc(F)cc2c1CCNC(=O)C1CCCCC1C(=O)OCC(F)(F)F (stereo not given) | -3.9 | 35.5% | -7.3% | -15.1 | 9.8% | -7.5%
COc1ccc(NC(=O)Nc2ccc(Br)cn2)cc1OC | 21.8 | u | -3.7% | 10.5 | -6.4% | x
Cc1cccc(-n2c(SCC(=O)NC3CCCC3)nnc2-c2ccoc2C)c1 | 9.6 | 21.8% | -7.0% | 8.2 | -1.7% | 13.1µM*
Cc1ccc(SCCSc2nc(N)cc(=O)[nH]2)cc1 | 21.7* | 65.6% | 16.6% | 32.8 | 7.2% | 0.0%
Cc1ccc2nc(-c3ccc(N)cc3)sc2c1 | 29.8* | i | -3.5% | 10.9 | -2.1% | 0.0%
CC(=O)c1cc2c(cc1NC(=O)CSc1nc3ccccc3[nH]1)OCO2 | -0.8 | -20.0% | -11.5% | -18.6 | 17.9% | -8.1%
CCn1c(SCC(=O)Nc2cccc(O)c2)nc2c1c(=O)n(C)c(=O)n2C | 0.7 | u | 10.6% | -9.9 | 11.0% | 3.9%
SMILES | Cycloheximide cs | Pf growth 96h | NS1 inh | Shiga toxin inh | SARS PLpro yeast | Pf growth 48h
O=C(Nc1ccc(S(=O)(=O)NCc2ccco2)cc1)c1ccc2ccccc2n1 | 88.9* | x | 2.2% | 50.7* | 3.6% | u
CN(C)CCNC(=O)c1onc(CSc2ccc(F)c(F)c2)c1C(=O)NCCN(C)C | -4.9 | 6.57µM* | -7.5% | -1.1 | -3.3% | 8.28µM*
COc1ccc(CN2CCN(Cc3ccc(CO)o3)CC2CCO)cc1C (stereo not given) | -2.0 | u | -6.5% | -4.8 | 3.3% | -4.4%
COc1ccccc1NCC(=O)N/N=C/c1sccc1C | 29.9 | 1.3% | 0.3% | 26.7 | -0.4% | 25.6%
Cc1ccc(S(=O)(=O)NCC(=O)OCc2csc(-c3ccccc3)n2)cc1 | 14.8* | 58.7% | -42.8% | -8.6 | -5.8% | 17.0%
CN(C)c1ccc(NC(=O)Cc2ccccc2)c2ccccc12 | 15.4* | -0.9% | 1.6% | 32.9 | 0.4% | -1.3%
CCOc1ncccc1C(=O)OCC(=O)Nc1ccc(-c2nc3ccc(C)cc3s2)cc1 | 76.1* | 57.5% | 2.2% | 127.5* | -11.7% | 226.7%
Cc1cc(O)cc(C)c1NS(=O)(=O)c1ccc2ccccc2c1 | -9.0 | u | -5.0% | 3.0 | 0.8% | 6.9%
CCOc1cc2sc(N3CCC(C(=O)Nc4ccc(C)cc4)CC3)nc2cc1Br | 55.0* | x | x | 148.8* | x | x
Cc1cc2ncc(-c3ccccc3)nc2cc1C | 38.9* | 0.0% | -12.9% | 106.4* | 0.2% | 268.6%
C/C(=N\NC(=O)CCc1ccc(S(=O)(=O)N2CCOCC2)cc1)c1ccccc1Cl | 8.1 | u | x | 30.0 | -1.6% | u
CCc1ccc(C(=O)CSc2nc3cc(S(=O)(=O)N4CCOCC4)ccc3n2CC)cc1 | 12.8 | 10.4µM* | 24.3% | 21.1 | -30.9% | u
CCc1nnc(NC(=O)/C=C/c2ccco2)s1 | 26.7* | 86.2% | 8.2% | 55.2 | 0.7% | 89.4%
O=C1OC(C(=O)Nc2ccccc2)Cc2ccccc21 (stereo not given) | 40.9* | 66.9% | x | 64.1* | 1.3% | 44.9%
Cc1ccc(C(O)(C(=O)NN(C(=O)c2ccccc2)c2ccccc2)c2ccc(C)cc2)cc1 | -2.9 | -0.1% | 0.7% | -7.6 | 2.9% | 4.8%
Cc1cc(C)n2nc(SCC(=O)N3CC(C)CC(C)C3)nc2n1 (stereo not given) | x | x | x | x | 0.1% | x
COc1ccc(OC)c(CN2CCSCC2)c1 | -1.6 | -2.3% | -4.6% | 1.7 | 4.7% | u
Cc1ccc(OCCSc2nc(N)cc(N)n2)cc1 | 53.0* | u | x | 130.5* | -11.4% | 437.5%
Cc1csc(NC(=O)CSc2ccc3nnc(-c4ccncc4)n3n2)n1 | 4.1 | 56.1% | 8.1% | 35.6 | 0.3% | 20.6%
CC1CCCCN1C(=O)CCS(=O)(=O)c1cccc2nonc12 (stereo not given) | 34.2 | u | x | 29.3 | 6.5% | 5.7%
